Results filed as inconclusive are left out. Active and inactive are the calls of the source. Calls follow the shape of the dose curve; as a rule, active = well fitted curve in the direction sought with a large enough effect; inconclusive = small, poorly fitted or top-dose-only effect, or another doubt; inactive = no such curve, though single readings can be large; an effect the other way counts as inactive or inconclusive.
Assays:
CRL-7250 = normal cell line; experiment: Cytotoxic Profiling of Annotated Libraries Using Quantitative High-Throughput Screening (AID 1296008); details: Five cell lines viability, CellTiter-Glo ATP luminescence, 48-72 h; max response: hits give low values; also: nearly all actives have a fitted effect of over 60% in size; as to max response: % is scaled to controls: 0 for no effect and ±100 for the full control effect
In short: (§1)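 Compounds were pin-transferred onto cells and incubated 48 or 72 hr at 37 degree Celsius, 95% humidity. CellTiter-Glo was added, plates sat 10 min at room temperature, then ATP-coupled luminescence was imaged as the viability read-out.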

HEK293 = experiment: as above; details: Five cell lines viability, CellTiter-Glo ATP luminescence, 48-72 h; max response: hits give low values
In short: as §1

HaCat [1] = experiment: as above; details: Five cell lines viability, CellTiter-Glo ATP luminescence, 48-72 h; max response: hits give low values
In short: as §1

KB-3-1 = experiment: as above; details: Five cell lines viability, CellTiter-Glo ATP luminescence, 48-72 h; max response: hits give low values
In short: as §1

NIH3T3 [2] = experiment: as above; details: Five cell lines viability, CellTiter-Glo ATP luminescence, 48-72 h; max response: hits give low values
In short: as §1

HACAT [3] = experiment: qHTS assay to identify novel small-molecules to repurpose for Merkel cell carcinoma treatment (AID 1296009); details: MCC and control cell lines, CellTiter-Glo viability, 72 h; at 44.8 µM (top of the series) unless noted; also: nearly all actives have a fitted effect of over 60% in size
In short: (§2)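 qHTS format: cells treated with library compounds in DMSO across 8 (NPC) or 11 (MIPE) concentrations. Readout after 72 hr at 37 degree celsius was CellTiter-Glo luminescence.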

HEK293T = experiment: as above; details: MCC and control cell lines, CellTiter-Glo viability, 72 h; series mostly up to 44.8 µM
In short: as §2

NIH3T3 [4] = experiment: as above; details: MCC and control cell lines, CellTiter-Glo viability, 72 h; at 44.8 µM (top of the series) unless noted
In short: as §2

C33A = experiment: Primary qHTS to identify gynecologic anti-cancer compounds using libraries of approved drugs and bioactive compounds (AID 1345084); details: Gynecologic cancer cell panel viability, ATPlite luminescence, 48 h; series mostly up to 57.5 µM; also: % is scaled to controls: 0 for no effect and ±100 for the full control effect; nearly all actives have a fitted effect of over 55% in size
In short: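 Five-point cytotoxicity, 48 h drug exposure at 37 C, 5% CO2, on cells seeded 16 h beforehand. ATP content read by ATPlite luminescence.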

COC(=O)[C@@]1(O)C=CC[C@@H]2[C@@]3(C)C[C@@H](c4ccoc4)OC(=O)[C@H]3CC[C@]21C
inactive: outcome (CRL-7250) | outcome (HEK293) | outcome (HaCat [1]) | max response (KB-3-1) 0.0207% | outcome (NIH3T3 [2]) | outcome (HACAT [3]) | Potency (HEK293T) | outcome (NIH3T3 [4]) | Potency (C33A)

CCNC(=O)CCC/C=C\C[C@@H]1[C@@H](/C=C/C(O)CCc2ccccc2)[C@@H](O)C[C@@H]1O (some centres not stated)
inactive: outcome (CRL-7250) | outcome (HEK293) | outcome (HaCat [1]) | max response (KB-3-1) 9.15% | outcome (NIH3T3 [2]) | outcome (HACAT [3]) | Potency (HEK293T) | outcome (NIH3T3 [4]) | Potency (C33A)

CC1CC(=O)C2=C(O1)OC1(C)CCC3C(C)(C)C=CC(=O)C3(C)C1C2 (configuration not stated)
inactive: max response (CRL-7250) -3.54% | outcome (HEK293) | outcome (HaCat [1]) | outcome (KB-3-1) | outcome (NIH3T3 [2]) | outcome (HACAT [3]) | Potency (HEK293T) | outcome (NIH3T3 [4]) | Potency (C33A)

CC1(C)CC(=O)N(CCCCN2CCN(c3ncccn3)CC2)C(=O)C1
inactive: outcome (CRL-7250) | outcome (HEK293) | outcome (HaCat [1]) | max response (KB-3-1) 4.21% | outcome (NIH3T3 [2]) | outcome (HACAT [3]) | Potency (HEK293T) | outcome (NIH3T3 [4]) | Potency (C33A)

CC(=O)O[C@@H]1C[C@]2(C)[C@@]3(CCC4[C@@]5(C)CC[C@H](O[C@@H]6O[C@H](C(=O)O)[C@@H](O)[C@H](O[C@@H]7O[C@H](CO)[C@H](O)[C@H](O)[C@H]7O[C@@H]7O[C@@H](C)[C@H](O)[C@@H](O)[C@H]7O[C@@H]7OC[C@](O)(CO)[C@H]7O)[C@H]6O[C@@H]6O[C@H](CO)[C@H](O)[C@H](O)[C@H]6O)C(C)(C)C5CC[C@]42C)O[C@@H](O)[C@]12C3CC(C)(C)[C@@H](OC(=O)/C=C/c1ccc(O)c(O)c1)[C@@H]2OC(=O)/C=C/c1ccccc1 (some centres not stated)
inactive: max response (CRL-7250) 3.23% | outcome (HEK293) | outcome (HaCat [1]) | outcome (KB-3-1) | outcome (NIH3T3 [2]) | outcome (HACAT [3]) inactive [at 9.27 µM] | outcome (HEK293T) inactive [at 9.27 µM] | outcome (NIH3T3 [4]) inactive [at 9.27 µM] | activity change, negative = cytotoxicity (C33A) 8.85% [at 6.55 µM]

OC[C@H]1O[C@@H](Oc2cc(O)cc(/C=C/c3ccc(O)cc3)c2)[C@H](O)[C@@H](O)[C@@H]1O
inactive: outcome (CRL-7250) | outcome (HEK293) | outcome (HaCat [1]) | outcome (KB-3-1) | outcome (NIH3T3 [2]) | outcome (HACAT [3]) | Potency (HEK293T) | outcome (NIH3T3 [4]) | Potency (C33A)

C[C@H]1CN(C[C@H](Cc2ccccc2)C(=O)NCC(=O)O)CC[C@@]1(C)c1cccc(O)c1
inactive: max response (CRL-7250) -8.36% | outcome (HEK293) | outcome (HaCat [1]) | outcome (KB-3-1) | outcome (NIH3T3 [2]) | outcome (HACAT [3]) | Potency (HEK293T) | outcome (NIH3T3 [4]) | Potency (C33A)

C=CCc1ccc(O[C@@H]2O[C@H](CO)[C@@H](O)[C@H](O)[C@H]2O)c(OC)c1
inactive: max response (CRL-7250) -5.9% | outcome (HEK293) | outcome (HaCat [1]) | outcome (KB-3-1) | outcome (NIH3T3 [2]) | outcome (HACAT [3]) | Potency (HEK293T) | outcome (NIH3T3 [4]) | Potency (C33A)

Cn1ccnc1CCOC(c1cc2nccc(C(=O)O)c2[nH]1)c1ccccc1Cl (configuration not stated)
inactive: outcome (CRL-7250) | outcome (HEK293) | outcome (HaCat [1]) | max response (KB-3-1) 2.27% | max response (NIH3T3 [2]) 4.24% | outcome (HACAT [3]) | Potency (HEK293T) | Potency (C33A)

C=C1CC[C@H]2[C@@](C)(CCC(O)[C@@]2(C)CO)[C@@H]1C/C=C(/C(=O)O)C(O)CO (some centres not stated)
inactive: outcome (CRL-7250) | outcome (HEK293) | outcome (HaCat [1]) | max response (KB-3-1) 7.71% | outcome (NIH3T3 [2]) | outcome (HACAT [3]) | Potency (HEK293T) | outcome (NIH3T3 [4]) | Potency (C33A)

COC(=O)[C@H](CC1C=NC=N1)NCC12CC3CC(CC(C3)C1)C2 (some centres not stated)
inactive: max response (CRL-7250) -3.43% | outcome (HEK293) | outcome (HaCat [1]) | max response (KB-3-1) 1.43% | outcome (NIH3T3 [2]) | outcome (HACAT [3]) | Potency (HEK293T) | outcome (NIH3T3 [4]) | Potency (C33A)

C=CC(C)(O)CC/C=C(/C)C(=O)OC1C(OC2OCC(OC3OC(CO)C(O)C(O)C3O)C(OC3OCC(O)C(OC4OC(C)C(O)C(O)C4O)C3O)C2O)COC(OC(=O)C23CCC(C)(C)CC2C2=CCC4C5(C)CCC(OC6OC(CO)C(OC7OC(CO)C(O)C(OC8OCC(O)C(O)C8O)C7O)C(O)C6O)C(C)(C)C5CCC4(C)C2(C)CC3O)C1O (configuration not stated)
inactive: outcome (CRL-7250) | outcome (HEK293) | outcome (HaCat [1]) | max response (KB-3-1) -5.7% | outcome (NIH3T3 [2]) | outcome (HACAT [3]) inactive [at 4.96 µM] | outcome (HEK293T) inactive [at 4.96 µM] | outcome (NIH3T3 [4]) inactive [at 4.96 µM] | activity change, negative = cytotoxicity (C33A) 1.13% [at 6.55 µM]

CC(C)C(=O)O[C@@H]1[C@@H](O)[C@@H](O[C@H]2O[C@H](CO)[C@@H](O)[C@H](O)[C@H]2O)O[C@H](CO)[C@H]1O
inactive: max response (CRL-7250) -2.11% | outcome (HEK293) | outcome (HaCat [1]) | max response (KB-3-1) 3.97% | max response (NIH3T3 [2]) 1.16% | outcome (HACAT [3]) inactive [at 17.4 µM] | Potency (HEK293T) | Potency (C33A)

COC1CCCC/C(C)=C/C2C=C(C)C(C)C3C(CC(C)C)NC(=O)C23C(=O)C1 (configuration not stated)
inactive: outcome (CRL-7250) | outcome (HEK293) | outcome (HaCat [1]) | max response (KB-3-1) 5.18% | outcome (NIH3T3 [2]) | outcome (HACAT [3]) inactive [at 17.4 µM] | Potency (HEK293T) | outcome (NIH3T3 [4]) inactive [at 17.4 µM] | Potency (C33A)

COc1cc(/C=C/CO)ccc1O[C@@H]1O[C@H](CO)[C@@H](O)[C@H](O)[C@H]1O
inactive: max response (CRL-7250) -3.79% | outcome (HEK293) | outcome (HaCat [1]) | max response (KB-3-1) 9.42% | outcome (NIH3T3 [2]) | outcome (HACAT [3]) | Potency (HEK293T) | outcome (NIH3T3 [4]) | Potency (C33A)

C=CC(C)(C)C12CC3C(=O)NC(Cc4cnc[nH]4)C(=O)N3C1Nc1ccccc12 (configuration not stated)
inactive: max response (CRL-7250) -2.57% | outcome (HEK293) | outcome (HaCat [1]) | outcome (KB-3-1) | outcome (NIH3T3 [2]) | outcome (HACAT [3]) | Potency (HEK293T) | outcome (NIH3T3 [4]) | Potency (C33A)

Reference: PubChem BioAssay (NCATS)
